Screening results (PubChem)
FEN1 inhibitor: blocks human flap endonuclease 1 | P39748 | Recombinant FEN1 flap cleavage, fluorescence, 15 min | Potency, µM (series often up to 114 µM), usual class: inhibitors | 390,000 tested, 0.35% active; note: nearly all actives have a fitted effect of over 65% in size
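Reaction started by adding substrate (50 nM final) to 10 nM enzyme after 15 min room-temperature compound preincubation. Reads at 0 and 15 min, with data normalized and fitted to a four-parameter Hill equation.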
BLM inh-1: Bloom syndrome helicase (human) inhibition; recombinant BLM DNA unwinding, fluorescence dequenching; Potency, µM (titrated, usually from 56.1 µM), most hits filed as inhibitors; 350,000 tested, 0.2% active; note: nearly all actives have a fitted effect of over 35% in size
Target sequence (P54132 whole entry, looked up): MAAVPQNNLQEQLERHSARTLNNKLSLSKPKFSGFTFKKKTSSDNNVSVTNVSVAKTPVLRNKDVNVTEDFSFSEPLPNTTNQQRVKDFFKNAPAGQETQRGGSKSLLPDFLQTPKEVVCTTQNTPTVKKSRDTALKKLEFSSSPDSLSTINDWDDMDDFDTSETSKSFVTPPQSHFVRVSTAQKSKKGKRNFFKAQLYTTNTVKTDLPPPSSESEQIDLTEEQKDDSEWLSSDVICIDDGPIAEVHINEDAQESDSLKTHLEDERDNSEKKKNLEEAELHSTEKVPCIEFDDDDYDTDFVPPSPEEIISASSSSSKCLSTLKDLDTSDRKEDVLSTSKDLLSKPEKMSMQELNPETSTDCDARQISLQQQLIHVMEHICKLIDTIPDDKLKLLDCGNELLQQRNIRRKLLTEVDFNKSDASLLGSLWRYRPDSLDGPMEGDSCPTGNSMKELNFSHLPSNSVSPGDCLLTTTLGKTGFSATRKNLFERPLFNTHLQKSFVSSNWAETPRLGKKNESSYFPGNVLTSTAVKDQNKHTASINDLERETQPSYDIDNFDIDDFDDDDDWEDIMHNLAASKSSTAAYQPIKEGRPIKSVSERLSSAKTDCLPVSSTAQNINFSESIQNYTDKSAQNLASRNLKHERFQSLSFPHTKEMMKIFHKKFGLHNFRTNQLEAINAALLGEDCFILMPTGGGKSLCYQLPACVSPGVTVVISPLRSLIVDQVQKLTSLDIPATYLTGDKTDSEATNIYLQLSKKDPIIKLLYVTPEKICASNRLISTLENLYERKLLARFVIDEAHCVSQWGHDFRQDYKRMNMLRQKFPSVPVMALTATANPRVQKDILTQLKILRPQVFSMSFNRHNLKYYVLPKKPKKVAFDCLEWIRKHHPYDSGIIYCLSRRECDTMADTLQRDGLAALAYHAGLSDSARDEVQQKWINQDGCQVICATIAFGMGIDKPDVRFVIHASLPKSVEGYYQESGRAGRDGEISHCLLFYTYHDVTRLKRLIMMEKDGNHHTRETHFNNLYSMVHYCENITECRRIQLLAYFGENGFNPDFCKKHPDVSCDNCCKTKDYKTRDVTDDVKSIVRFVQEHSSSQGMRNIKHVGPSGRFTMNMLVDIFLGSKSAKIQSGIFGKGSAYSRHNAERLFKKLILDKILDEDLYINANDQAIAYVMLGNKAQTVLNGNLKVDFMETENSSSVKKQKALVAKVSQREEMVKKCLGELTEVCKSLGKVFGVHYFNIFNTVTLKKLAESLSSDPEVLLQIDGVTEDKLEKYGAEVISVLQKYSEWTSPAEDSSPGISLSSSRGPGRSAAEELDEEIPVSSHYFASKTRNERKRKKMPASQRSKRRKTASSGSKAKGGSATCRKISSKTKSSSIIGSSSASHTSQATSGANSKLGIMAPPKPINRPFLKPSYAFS
L3MBTL1 block: inhibitors of human L3MBTL1 | AlphaScreen L3MBTL1–H3K9me1 peptide binding | Potency, µM (titrated, usually from 57.1 µM), usual class: inhibitors | 230,000 tested, 0.66% active | Q9Y468; note: nearly all actives have a fitted effect of over 60% in size
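Read-out is AlphaScreen signal from streptavidin donor and nickel chelate acceptor beads (10 ug/mL final each) bridging L3MBTL1 (50 nM) and biotinylated K9-monomethylated H3(1-15) peptide (75 nM), after 30 min compound exposure at room temperature.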
WRN inhibitor: inhibitors of human WRN helicase; Q14191; WRN helicase unwinding, fluorescent forked duplex, kinetic; Potency, µM (top dose mostly 114 µM), hits mostly inhibitors; 360,000 tested, 0.46% active; AID 651768; note: nearly all actives have a fitted effect of over 55% in size
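WRN at 20 nM final was preincubated with compound for 15 min at room temperature; reaction started with 100 nM forked duplex oligonucleotide carrying fluorophore and quencher plus 2 mM ATP (final). Unwinding followed kinetically by red fluorescence (ex 525/em 598 nm).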
RECQ1 helicase: inhibitors of human RECQ1 DNA helicase; P46063; RECQ1 DNA unwinding, red fluorescence kinetic read; Potency, µM (highest dose often 57.3 µM), hits mostly inhibitors; 240,000 tested, 0.54% active; AID 2549; note: nearly all actives have a fitted effect of over 30% in size
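50 nM RECQ1T1 preincubated 15 min with compound in Tris pH 8.0 buffer with MgCl2, DTT, Tween-20 and 2.5 ug/ml poly(dI-dC); started with 200 nM TAMRA/BHQ-2 forked duplex and 2 mM ATP. Unwinding read as fluorescence (525/598 nm), two reads 2 h apart.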
BLM inh-2: confirmation of inhibitors of human Bloom syndrome helicase BLM; shares compounds with BLM inh-1; BLM DNA unwinding, fluorescence quenching, biochemical; Potency, µM, actives largely listed as inhibitors; 220 tested, 40% active;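 note: strand separation dequenches TAMRA so unwinding raises red fluorescence; series mostly up to about 69 µM; nearly all actives have a fitted effect of over 45% in size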
Hits are given with their value; i = inactive; ? = inconclusive; nt = no result given; [ ] = dose if it differs, or a comment. An excerpt weighted towards active compounds, which were near 0.99% of everything screened. Calls come from the whole dose curve; as a rule, active = well fitted curve in the direction sought with a large enough effect; inconclusive = small, poorly fitted or top-dose-only effect, or another doubt; inactive = no such curve, though single readings can be large; an effect the other way counts as inactive or inconclusive.

SMILES	FEN1 inhibitor	BLM inh-1	L3MBTL1 block	WRN inhibitor	RECQ1 helicase	others
CCOc1ccc(-c2nc(SCC(=O)Nc3cc(F)ccc3F)n3[nH]c(=O)cc3n2)cc1	i	10µM	nt	nt	nt	BLM inh-2=11.5µM
Oc1c(C(c2ccccn2)N2CCC(Cc3ccccc3)CC2)cc(Cl)c2cccnc12 (centres undefined)	i	i	nt	i	i
Oc1[nH]c2ccc(Br)cc2c1N=NC(=S)N1CCOCC1	i	i	?	i	i
c1ccc(-c2ccccn2)nc1	i	i	i	i	i
Cc1ccc(NC(=O)CSc2nc(N)c3c4c(sc3n2)CSC(C)(C)C4)cc1	i	i	i	i	i
Cc1nnsc1C(=O)N/N=C/c1ccc2ccccc2c1O	i	i	2µM	i	i
CS(=O)(=O)c1nc(S(=O)(=O)c2ccc(Cl)cc2)c(N2CCC3(CC2)OCCO3)s1	i	i	nt	i	nt
O=C1C=C(O)c2c(O)cccc2C1=O	nt	i	nt	nt	?
O=C(CCC(=O)N1CCN(c2ccccn2)CC1)c1cccs1	i	nt	i	i	nt
COc1ccc(/C=N/NC(=O)C(=O)N2CCCC2)cc1	i	i	i	?	i
O=C1NCCCc2c1oc1cc(Br)c(O)c(Br)c21	i	i	i	i	i
O=C(CCl)Nc1ccccc1Sc1ccc(Cl)cc1	i	15.8µM	nt	i	i	BLM inh-2=11.5µM
Nc1nnc(CC(=O)N/N=C/c2cc([N+](=O)[O-])cc(Br)c2O)s1	i	i	?	56µM	?
O=C(/C(=N/N=C/c1ccc(O)c(O)c1O)c1ccccc1)c1ccccc1	?	?	20µM	i	i
N#C/C(=C\c1ccc(OC(=O)c2cccs2)cc1)c1nc2ccccc2[nH]1	i	20µM	i	?	i	BLM inh-2=i
Cc1cc(N)c2ccccc2[n+]1CCCCCCCCCCCCCC[n+]1c(C)cc(N)c2ccccc21	nt	nt	nt	nt	31.6µM
Cc1cc(/C=N/NC(=O)C(O)(c2ccccc2)c2ccccc2)c(C)n1-c1ccc(C(=O)O)cc1	i	i	i	i[11.6 µM]	?
Cc1ccc(NC2CCCN(C(=O)c3cnsn3)C2)cc1C (centres undefined)	i	i	nt	i	nt
Cn1c(SCC(=O)c2cc(Cl)c(Cl)s2)nnc1-c1ccco1	i	12.6µM	i	?	i	BLM inh-2=?
COc1cccc(/C=N/Nc2snc(SC)c2C#N)c1O	i	i	i	50.1µM	i
Cc1ccccc1CN1CCN(Cc2ccccc2C(F)(F)F)CC1	i	i	nt	i	i
O=c1[nH]c(SCCOc2cccc3ccccc23)nc2ccccc12	i	i	nt	i	i
COC1=CC(=O)C(O)=C(CCCCCCC/C=C/CCCCCCCC2=C(O)C(=O)C=C(OC)C2=O)C1=O	20µM	nt	nt	35.5µM	nt
Cc1cc2cc(C(=O)N3CCc4c([nH]c5ccccc45)C3c3ccccn3)ccc2o1 (centres undefined)	i	i	nt	i	i
CCN(CCO)c1nc(SC)nc2c1sc1nc(-c3ccco3)c3c(c12)CCC3	i	10µM	i	i	i	BLM inh-2=?
SMILES	FEN1 inhibitor	BLM inh-1	L3MBTL1 block	WRN inhibitor	RECQ1 helicase	others
COc1ccc(C2Nc3cccc4cccc(c34)N2)cc1Br	i	i	nt	?	nt
CNc1ccncc1S(=O)(=O)NC	i	i	i	i	i
O=C(COc1ccc(/C=N/NC(=O)c2ccc(O)cc2)cc1)Nc1cccc([N+](=O)[O-])c1	?	18µM	i	?	i
COC(=O)c1ccc(NCc2c(O)ccc(O)c2Br)cc1Cl	i	nt	nt	50µM	nt
Cn1c(=O)c(Nc2ccc(O)cc2)c2c3c(cccc31)C(=O)c1ccccc1-2	?	?	25.1µM	?	i
Cc1cnc(CNc2ncncc2-c2ccc3c(c2)OCO3)cn1	nt	i	nt	nt	i
C#CCOCCOCCOCCNc1nc(N2CCN(C(=O)CCCCCCCCCCNC(=O)Cn3cc(C[C@@H](C)O)nn3)CC2)nc(N2CCN(C(=O)CCCCCCCCCCNC(=O)[C@H](CCCCN)n3cc(CCCC(=O)O)nn3)CC2)n1	i	nt	i	i	nt
O=c1c2ccccc2nc(COc2ccccc2)n1/N=C/c1ccc(O)c(O)c1	i	i	nt	?	28.2µM
COc1ccc2c(c1)Cc1sc(NC(=O)c3cccnc3)nc1-2	i	17.8µM	?	i	i	BLM inh-2=?
CC(C)CN(C(=O)COC(=O)c1cc2c(s1)CCC2)C1CCS(=O)(=O)C1 (centres undefined)	?	25.1µM	20µM	?	?	BLM inh-2=?
FC(F)(F)c1cc(Oc2ccccc2Cl)nc(-c2ccccn2)n1	i	4.47µM	i	i	i	BLM inh-2=4.08µM
Cc1cccc(NC(=O)CSc2nnc(-c3ccco3)c(-c3ccco3)n2)c1	i	?	?	31.6µM	i
Cc1ccc(NC(c2nnc(-c3ccccc3)o2)c2ccccc2F)c([N+](=O)[O-])c1 (centres undefined)	i	i	nt	nt	nt
CCOc1ccc2c(c1)C(NC(C)=O)C(=O)N2CCN1CCOCC1 (centres undefined)	40µM	i	nt	i	nt
CCN(CC(=O)Nc1ccccc1C(F)(F)F)C(=O)c1cccc(S(=O)(=O)N2CCN(C)CC2)c1	i	nt	i	i	nt
CCOC(=O)/C=C1\CC(C(=O)OCC)Oc2c(OC)cccc21 (centres undefined)	i	i	i	i	i	BLM inh-2=i
Cc1ccc([C@@H]2CC=C(C(=O)O)[C@H](c3ccc(C(C)(C)C)cc3)N2S(=O)(=O)c2ccc(C)cc2)cc1	i	nt	i	i	nt
C/C(=N/NC(=O)CSCc1ccc(Cl)cc1)c1cccc(NC(=O)c2ccccc2)c1	i	i	nt	i	i
CC(=O)Nc1ccc(S(=O)(=O)Oc2cccc(/C=C3\SC(N)=NC3=O)c2)cc1	i	i	nt	79µM	i
CC1(C)c2ccccc2N(CC(N)=O)C12C=Cc1ccccc1O2 (centres undefined)	i	i	i	i	i
Nc1ncccc1OCc1ccc(Br)cc1	i	i	i	i	i
COc1ccc2ccccc2c1/C=N/N1C(=O)CSC1=S	i	i	?	?	28µM
O=C1CCCN1CC1CCCN(Cc2nc(COc3ccccc3)no2)C1 (centres undefined)	i	i	i	i	i
O=C1/C(=C\c2ccco2)CCC/C1=C\c1ccco1	?	?	3.55µM	15.8µM	i
Cc1c(C(=O)Oc2cccc3cccnc23)cccc1[N+](=O)[O-]	i	i	nt	i	i
SMILES	FEN1 inhibitor	BLM inh-1	L3MBTL1 block	WRN inhibitor	RECQ1 helicase	others
CCOc1cc(C2NC(=O)c3c(sc4c3CCN(C)C4)N2)ccc1OC(=O)c1ccc(F)cc1 (centres undefined)	i	i	nt	nt	nt
O=C1C=CC2(O[C@H](c3ccccc3)[C@@H](c3ccccc3)O2)[C@H](Sc2ccccc2O)C1	i	nt	nt	11µM	nt
O=C(/C=C/c1ccccc1)Nc1cccc(S(=O)(=O)Nc2ccccc2F)c1	i	i	i	40µM	i
CCOC(=O)C1CCN(c2nc3ccccc3n2CC(=O)c2ccccc2)CC1	i	20µM	i	i	i	BLM inh-2=i
CC1(C)CC(=O)C(N=Nc2c(Cl)cc(Cl)cc2Cl)=C(O)C1	i	i	i	i	i
COc1ccccc1Cn1c(CNS(=O)(=O)c2ccc(CC(C)C)cc2)nc2cccnc21	i	i	nt	nt	nt
CSc1sccc1/C=C(/C#N)C(=O)c1ccco1	?	i	nt	50µM	nt
